# Laboratory results taken from the supplement of paper PMC11732987, “Enantioselective OTUD7B fragment discovery through chemoproteomics screening and high-throughput optimisation” (Communications Chemistry, 2025).
# Unmarked numbers belong to inactive results.
# Compound: ClCC(=O)Nc1cccc(Cl)c1
# Assay: log2 ratio of Biotin-Ahx-Ub-VS probe labelling (fragment/DMSO); higher = less target engagement (more negative = stronger competition), active = hit call of the paper (q ≤ 0.05, log2 ratio ≤ -1)
# Conditions: compound concentration: 200 uM; treatment time: 3 h
# Procedure, shortened: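 Lysate from HEK293T cells, 495 µg per sample in Tris/CHAPS/IGEPAL buffer with protease inhibitors, was treated for 3 h in triplicate with fragment at 200 µM or vehicle. Biotin-Ahx-Ub-VS was next added at 0.5 µM final for 1 h. The labelled DUBs were enriched with NeutrAvidin, digested with LysC and trypsin, and run by diaPASEF LC-MS/MS, with values given as average log2 fragment/vehicle ratios by unpaired t-test on global-median-normalised Spectronaut quantities of proteins with ≥2 unique peptides.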
# Chain of UniProt Q96RU2 (Q96RU2 whole entry): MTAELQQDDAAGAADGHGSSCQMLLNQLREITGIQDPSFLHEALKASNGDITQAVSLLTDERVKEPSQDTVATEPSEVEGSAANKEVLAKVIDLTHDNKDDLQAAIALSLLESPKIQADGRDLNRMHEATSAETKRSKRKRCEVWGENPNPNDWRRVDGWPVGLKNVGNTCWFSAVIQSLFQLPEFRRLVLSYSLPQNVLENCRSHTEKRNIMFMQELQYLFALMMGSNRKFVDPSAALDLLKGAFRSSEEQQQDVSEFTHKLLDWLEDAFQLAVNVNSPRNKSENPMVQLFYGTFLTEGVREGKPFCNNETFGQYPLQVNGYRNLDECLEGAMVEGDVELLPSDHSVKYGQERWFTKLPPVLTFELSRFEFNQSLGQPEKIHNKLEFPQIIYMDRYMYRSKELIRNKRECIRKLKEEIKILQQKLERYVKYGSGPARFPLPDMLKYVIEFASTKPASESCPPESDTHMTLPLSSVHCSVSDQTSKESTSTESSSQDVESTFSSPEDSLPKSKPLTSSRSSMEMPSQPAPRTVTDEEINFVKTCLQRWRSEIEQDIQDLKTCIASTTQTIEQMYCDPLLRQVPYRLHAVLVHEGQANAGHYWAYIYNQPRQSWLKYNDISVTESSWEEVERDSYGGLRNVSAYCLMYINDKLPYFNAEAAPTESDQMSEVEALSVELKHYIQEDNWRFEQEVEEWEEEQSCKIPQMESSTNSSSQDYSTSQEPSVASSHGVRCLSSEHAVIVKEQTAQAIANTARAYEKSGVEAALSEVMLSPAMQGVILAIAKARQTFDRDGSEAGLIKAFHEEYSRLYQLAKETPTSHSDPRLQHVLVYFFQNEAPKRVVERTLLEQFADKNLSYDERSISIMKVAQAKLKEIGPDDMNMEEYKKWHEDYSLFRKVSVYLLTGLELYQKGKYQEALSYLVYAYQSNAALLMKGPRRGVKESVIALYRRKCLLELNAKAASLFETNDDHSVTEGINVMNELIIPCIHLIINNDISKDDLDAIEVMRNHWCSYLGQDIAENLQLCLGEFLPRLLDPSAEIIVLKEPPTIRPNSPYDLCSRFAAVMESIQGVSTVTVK
# Chain of UniProt Q96K76 (Q96K76 whole entry): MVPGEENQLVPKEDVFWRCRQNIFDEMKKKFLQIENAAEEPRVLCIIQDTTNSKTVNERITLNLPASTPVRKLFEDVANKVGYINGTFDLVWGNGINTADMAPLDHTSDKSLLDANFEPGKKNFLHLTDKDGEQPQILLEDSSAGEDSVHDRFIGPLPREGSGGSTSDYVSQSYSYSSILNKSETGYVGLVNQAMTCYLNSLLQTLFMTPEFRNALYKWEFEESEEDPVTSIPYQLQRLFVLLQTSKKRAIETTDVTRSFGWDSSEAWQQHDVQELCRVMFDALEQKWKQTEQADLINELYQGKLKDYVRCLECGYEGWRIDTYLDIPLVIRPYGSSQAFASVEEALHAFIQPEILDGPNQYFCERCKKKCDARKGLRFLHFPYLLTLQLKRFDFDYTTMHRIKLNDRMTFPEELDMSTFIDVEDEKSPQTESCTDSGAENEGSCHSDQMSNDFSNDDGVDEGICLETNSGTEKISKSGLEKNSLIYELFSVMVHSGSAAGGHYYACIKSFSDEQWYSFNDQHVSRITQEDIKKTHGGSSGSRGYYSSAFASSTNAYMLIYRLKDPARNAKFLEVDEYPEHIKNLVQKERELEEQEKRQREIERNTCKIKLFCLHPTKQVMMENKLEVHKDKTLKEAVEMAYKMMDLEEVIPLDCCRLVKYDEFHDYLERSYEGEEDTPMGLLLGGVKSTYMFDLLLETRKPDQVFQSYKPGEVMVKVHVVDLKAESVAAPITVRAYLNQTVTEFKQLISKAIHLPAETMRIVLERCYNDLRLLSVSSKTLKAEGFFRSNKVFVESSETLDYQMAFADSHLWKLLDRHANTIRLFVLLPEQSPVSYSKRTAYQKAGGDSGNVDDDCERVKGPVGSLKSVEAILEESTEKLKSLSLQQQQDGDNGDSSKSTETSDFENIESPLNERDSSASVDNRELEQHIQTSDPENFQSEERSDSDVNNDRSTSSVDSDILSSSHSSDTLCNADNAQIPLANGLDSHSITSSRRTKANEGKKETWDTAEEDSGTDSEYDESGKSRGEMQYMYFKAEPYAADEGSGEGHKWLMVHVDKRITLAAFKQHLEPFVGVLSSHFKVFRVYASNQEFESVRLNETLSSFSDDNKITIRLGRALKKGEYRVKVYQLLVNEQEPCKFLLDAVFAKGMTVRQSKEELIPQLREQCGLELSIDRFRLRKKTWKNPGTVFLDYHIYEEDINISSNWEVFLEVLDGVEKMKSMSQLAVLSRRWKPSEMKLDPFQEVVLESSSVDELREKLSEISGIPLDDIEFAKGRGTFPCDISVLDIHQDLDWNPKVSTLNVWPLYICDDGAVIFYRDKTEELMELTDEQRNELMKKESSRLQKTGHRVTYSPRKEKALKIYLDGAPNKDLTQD
# Chain of UniProt Q8TE49 (Q8TE49 whole entry): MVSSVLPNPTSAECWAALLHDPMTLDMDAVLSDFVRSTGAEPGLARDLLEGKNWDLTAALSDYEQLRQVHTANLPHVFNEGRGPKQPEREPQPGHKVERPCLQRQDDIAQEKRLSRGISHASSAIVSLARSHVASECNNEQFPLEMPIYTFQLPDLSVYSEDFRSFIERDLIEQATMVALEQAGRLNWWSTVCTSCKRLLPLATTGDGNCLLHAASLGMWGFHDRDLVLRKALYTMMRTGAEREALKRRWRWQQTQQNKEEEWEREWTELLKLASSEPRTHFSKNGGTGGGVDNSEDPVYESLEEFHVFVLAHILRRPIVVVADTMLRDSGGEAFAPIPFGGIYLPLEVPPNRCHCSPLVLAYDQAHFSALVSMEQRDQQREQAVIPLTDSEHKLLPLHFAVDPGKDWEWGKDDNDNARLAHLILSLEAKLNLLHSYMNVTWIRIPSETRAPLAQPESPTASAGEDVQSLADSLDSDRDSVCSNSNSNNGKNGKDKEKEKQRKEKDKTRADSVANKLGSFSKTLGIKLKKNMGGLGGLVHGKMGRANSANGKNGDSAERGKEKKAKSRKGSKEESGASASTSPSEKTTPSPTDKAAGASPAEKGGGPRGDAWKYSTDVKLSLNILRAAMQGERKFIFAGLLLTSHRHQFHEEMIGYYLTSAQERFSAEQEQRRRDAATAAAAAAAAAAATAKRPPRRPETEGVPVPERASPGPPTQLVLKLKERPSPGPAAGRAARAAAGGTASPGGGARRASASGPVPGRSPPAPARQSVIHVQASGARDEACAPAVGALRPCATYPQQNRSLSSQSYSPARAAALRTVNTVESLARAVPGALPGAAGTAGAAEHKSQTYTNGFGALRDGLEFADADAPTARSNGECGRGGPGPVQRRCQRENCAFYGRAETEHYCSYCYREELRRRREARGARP
# Chain of UniProt Q92905 (Q92905 whole entry, looked up): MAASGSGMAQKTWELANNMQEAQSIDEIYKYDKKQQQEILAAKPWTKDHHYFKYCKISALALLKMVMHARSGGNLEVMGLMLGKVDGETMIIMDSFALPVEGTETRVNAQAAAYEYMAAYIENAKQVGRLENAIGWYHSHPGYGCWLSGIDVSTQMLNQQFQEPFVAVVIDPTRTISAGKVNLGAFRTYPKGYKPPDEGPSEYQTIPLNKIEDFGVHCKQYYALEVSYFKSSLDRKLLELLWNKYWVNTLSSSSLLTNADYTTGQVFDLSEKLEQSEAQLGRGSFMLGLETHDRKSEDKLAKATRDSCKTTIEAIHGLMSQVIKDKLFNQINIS
# Chain of UniProt Q6GQQ9 (Q6GQQ9 whole entry): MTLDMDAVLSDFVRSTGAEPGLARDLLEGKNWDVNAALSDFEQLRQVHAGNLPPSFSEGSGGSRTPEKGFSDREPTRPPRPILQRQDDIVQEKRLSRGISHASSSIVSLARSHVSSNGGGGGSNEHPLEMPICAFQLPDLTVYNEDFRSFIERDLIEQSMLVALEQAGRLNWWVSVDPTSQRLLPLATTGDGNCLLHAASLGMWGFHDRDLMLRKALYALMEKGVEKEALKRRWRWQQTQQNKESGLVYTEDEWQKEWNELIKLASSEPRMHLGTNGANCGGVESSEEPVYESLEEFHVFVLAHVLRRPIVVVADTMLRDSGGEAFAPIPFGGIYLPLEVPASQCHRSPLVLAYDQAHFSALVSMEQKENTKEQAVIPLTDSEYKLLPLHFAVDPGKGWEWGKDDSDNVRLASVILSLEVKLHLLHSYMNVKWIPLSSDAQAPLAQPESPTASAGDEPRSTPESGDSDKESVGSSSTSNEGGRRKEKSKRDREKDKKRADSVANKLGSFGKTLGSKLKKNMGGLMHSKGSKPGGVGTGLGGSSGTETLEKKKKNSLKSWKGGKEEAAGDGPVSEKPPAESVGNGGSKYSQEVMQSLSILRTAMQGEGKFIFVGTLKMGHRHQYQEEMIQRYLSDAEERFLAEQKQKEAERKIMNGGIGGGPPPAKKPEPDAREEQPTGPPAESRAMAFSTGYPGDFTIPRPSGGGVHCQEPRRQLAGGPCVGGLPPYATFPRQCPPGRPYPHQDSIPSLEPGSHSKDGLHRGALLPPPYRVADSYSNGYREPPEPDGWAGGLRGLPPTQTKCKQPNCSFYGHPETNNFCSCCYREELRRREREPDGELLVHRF
# Chain of UniProt P51665 (P51665 whole entry): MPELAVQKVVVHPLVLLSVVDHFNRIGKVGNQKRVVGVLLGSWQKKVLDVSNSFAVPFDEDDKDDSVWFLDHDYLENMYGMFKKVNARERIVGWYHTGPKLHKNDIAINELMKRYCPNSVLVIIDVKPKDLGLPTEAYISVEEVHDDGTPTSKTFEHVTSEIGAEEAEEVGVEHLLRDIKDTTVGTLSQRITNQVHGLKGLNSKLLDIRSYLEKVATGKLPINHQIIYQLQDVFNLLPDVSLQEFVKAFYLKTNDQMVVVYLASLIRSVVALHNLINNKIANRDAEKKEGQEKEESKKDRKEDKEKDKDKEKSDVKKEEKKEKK
row,Target,log2 ratio of Biotin-Ahx-Ub-VS probe labelling
1,YOD1 (UniProt Q5VVQ6),-0.836
2,UCHL5 (UniProt Q9Y5K5),-1.02 (active)
3,UniProt Q9P2H5,-0.631
4,USP19 (UniProt O94966),-0.681
5,OTUD6B (UniProt Q8N6M0),-1.19 (active)
6,USP24 (UniProt Q9UPU5),-1.4 (active)
7,UniProt Q9UGI0,-1.16 (active)
8,USP36 (UniProt Q9P275),-0.132
9,USP10 (UniProt Q14694),-0.249
10,USP47 (UniProt Q96K76),-0.241
11,USP5 (UniProt P45974),-0.784
12,USP28 (UniProt Q96RU2),-1.44 (active)
13,USP46 (UniProt P62068),-0.509
14,USP8 (UniProt P40818),-0.963
15,UCHL1 (UniProt P09936),-2.02 (active)
16,UniProt Q8TE49,-1.29 (active)
17,USP16 (UniProt Q9Y5T5),-0.24
18,OTUD5 (UniProt Q96G74),-0.995
19,PSMD7 (UniProt P51665),-0.124
20,USP22 (UniProt Q9UPT9),-0.655
21,COPS5 (UniProt Q92905),0.27
22,USP48 (UniProt Q86UV5),-0.545
23,OTUD7B (UniProt Q6GQQ9),-1.56 (active)
24,OTUD4 (UniProt Q01804),-0.972
